The values that follow come from PubChem BioAssay (NCATS).

A short description of test [1]: Viability qHTS for spleen associated tyrosine kinase inhibitor (SYKi) naive MV4-11 cells (AID 1963823). Note: nearly all actives have a fitted effect of over 40% in size. The method in brief:
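Compounds were dispensed acoustically onto plates, MV4-11 cells (SYKi-naive) added at 500 per well, and plates incubated 72 hr at 37 C. CellTiter-Glo was added and luminescence measured after 10 min.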

A short description of test [2]: Viability qHTS for spleen associated tyrosine kinase inhibitor (SYKi) drug resistant MV4-11 cells (AID 1963824). Note: nearly all actives have a fitted effect of over 35% in size. In outline:
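SYK-inhibitor-resistant MV4-11 AML cells were seeded at 500 per well onto compound and cultured 72 hours (37 °C, 5% CO2). CellTiter-Glo was then added, and after 10 min at room temperature, luminescence gave viability.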

Test [3] is described as follows: Quantitative highthroughput screen to assess conditional lethalithy of NOMO1 cells grown in Human Plasma-Like Medium with dialyzed fetal bovine serum (HPLM+ds) (AID 1963878).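 For Viability: 100% = DMSO wells and 0% = empty wells on each plate.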 Note: nearly all actives have a fitted effect of over 35% in size. In outline:
(§1)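 Each medium arm—HPLM with 10% dialyzed FBS, or RPMI1640 with 5 mM glucose and 10% untreated or dialyzed FBS—was screened against an 11-point, 3-fold compound titration for 48 h at 37 °C, with CellTiter-Glo luminescence as endpoint.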

The nature of test [4]: Quantitative highthroughput screen to assess conditional lethalithy of P12 Ichikawa cells grown in RPMI1640 with dialyzed fetal bovine serum (RPMI+ds) (AID 1963880).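 For Viability: 100% = DMSO wells and 0% = empty wells on each plate.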 Note: nearly all actives have a fitted effect of over 35% in size. The settings on record: Potency: P12-Ichikawa viability. The method in brief: as §1
Test [5] in a line: Quantitative highthroughput screen to assess conditional lethalithy of P12 Ichikawa cells grown in RPMI1640 with untreated serum (RPMI+s) (AID 1963881).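 For Viability: series mostly up to about 46 µM; 100% = DMSO wells and 0% = empty wells without cells.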 Note: nearly all actives have a fitted effect of over 35% in size. Particulars: Potency: viability. The method in brief:
as §1

Test [6] in a line: Quantitative highthroughput screen to assess conditional lethalithy of SEM cells grown in Human Plasma-Like Medium with dialyzed fetal bovine serum (HPLM+ds) (AID 1963882). For Viability: series mostly up to about 46 µM. Note: nearly all actives have a fitted effect of over 35% in size. The method in brief:
as §1

Test [7] in a line: Quantitative highthroughput screen to assess conditional lethalithy of SEM cells grown in RPMI1640 with dialyzed fetal bovine serum (RPMI+ds) (AID 1963884).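 For Viability: series mostly up to about 46 µM; 100% = DMSO control wells and 0% = empty wells without cells.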 Note: nearly all actives have a fitted effect of over 35% in size. In outline:
as §1

Test [8] is described as follows: Cellular viability qHTS for adrenocortical cancer (ACC) cell line SW-13 (AID 1963989).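 For activity (max response): cells grown in serum-free medium with ITS supplement; % is set by controls: 0 for no effect and ±100 for the full control effect.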 Note: nearly all actives have a fitted effect of over 65% in size. Particulars: SW-13 ACC cells viability, CellTiter-Glo, 48 h; activity (max response): stronger effect = lower value. The method in brief:
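SW-13 cells in ITS-supplemented serum-free DMEM were plated overnight, then exposed for 48 h at 37C to compound titrations (up to 46 uM final). Viability was read by CellTiter-Glo luminescence; four-parameter logistic fits gave IC50 and efficacy.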

The nature of test [9]: Cellular viability qHTS for adrenocortical cancer (ACC) cell line NCI-H295R (AID 1963990). Note: nearly all actives have a fitted effect of over 60% in size. In outline: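 Luminescent ATP read-out (CellTiter-Glo, 20 min RT) after 48 h drug exposure of NCI-H295R cells; a titration up to 46 uM final. Data normalized to doxorubicin (100% inhibition) and DMSO (0%); 4-parameter fit gives IC50, max response.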
A short description of test [10]: Quantitative highthroughput screen to assess conditional lethalithy of NOMO1 cells grown in RPMI1640 with dialyzed fetal bovine serum (RPMI+ds) (AID 1963877). Note: nearly all actives have a fitted effect of over 30% in size. The method in brief:
as §1

Test [11] can be described thus: Quantitative highthroughput screen to assess conditional lethalithy of P12 Ichikawa cells grown in Human Plasma-Like Medium with dialyzed fetal bovine serum (HPLM+ds) (AID 1963879). For Viability: series mostly up to about 46 µM. Note: nearly all actives have a fitted effect of over 35% in size. The settings on record: Potency: viability. The method in brief:
as §1

Test [12] is described as follows: Quantitative highthroughput screen to assess conditional lethalithy of SEM cells grown in RPMI1640 with unreated serum (RPMI+s) (AID 1963883).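 For Viability: 100% = DMSO wells and 0% = empty wells without cells.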 Note: nearly all actives have a fitted effect of over 35% in size. The method in brief: as §1

Values joined by “and” are separate entries in the source; they are usually repeats but may differ in a detail not shown here. Equal values may be shown once. Inconclusive results are not listed. A structure can be active in one record and inactive in another. Active and inactive are the calls of the source. Calls come from the whole dose curve; as a rule, active = well fitted curve in the direction sought with a large enough effect; inconclusive = small, poorly fitted or top-dose-only effect, or another doubt; inactive = no such curve, though single readings can be large; an effect the other way counts as inactive or inconclusive.
Potency is the fitted concentration of half-maximal effect.

As to `CNC(=O)c1c(-c2ccc(F)cc2)oc2cc(N(CCO)S(C)(=O)=O)c(C3CC3)cc12`, the Potency result in [1], in test [2] and in test [9] was “inactive” throughout. Moreover, the Potency in [3] was 8.33 µM (active); in [4], 5.9 µM (active); in test [5], 6.62 µM (active); in test [6] it was 1.32 µM (active); in [7] it was 0.264 µM (active). For the same compound, the activity (max response) in [8] is -0.986% (inactive).
Regarding `COc1cc(NCc2ccc3nc(N)nc(N)c3c2C)cc(OC)c1OC`, the Potency in test [1] was 1.05 µM (active); in test [2], 42.2 nM (active) and 1.05 µM (active); in [10] it was 10.5 µM (active); in [4], 10.5 µM (active); in test [5], 18.7 µM (active); in [8] it was 10.3 nM (active) and 1.12 µM (active). For the same compound, the Potency in test [9] is 14.6 nM (active) and 2.82 µM (active).
On to `CC(C)(C)NC(=O)Nc1cccc(Nc2ncc(F)c(NC(C)(C)CO)n2)c1`, for which the Potency in [1] was 1.48 µM (active); in [2], 2.31 µM (active); in [11], 8.33 µM (active); in test [12], 7.43 µM (active); in test [7], 6.62 µM (active). Also, the Potency entry in test [3] is “inactive”.
With `COc1cc(Nc2nc3ccccc3nc2NS(=O)(=O)c2ccc(NC(=O)c3ccc(C)c(OC)c3)cc2)cc(OC)c1`, the Potency was 18.6 µM (active) in test [1]; 18.6 µM (active) in test [2]; 7.43 µM (active) in test [10]; 5.9 µM (active) in test [11]; 14.8 µM (active) in test [4]. Besides, the activity (max response) in test [8] is 11.3% (inactive). Besides, the Potency entry in [9] was “inactive”.
As to `O[C@@H](CNC[C@H](O)[C@H]1CCc2cc(F)ccc2O1)[C@@H]1CCc2cc(F)ccc2O1`, the Potency in test [1] is 10.6 µM (active); in test [2] it was 21.1 µM (active); in test [3] it was 20.9 µM (active); in [9] it was 18.4 µM (active). Also, the Potency result in test [11] was “inactive”.
For `Cc1nc2c(-c3cnc(N)nc3)nc(N3CCOCC3)nc2n1C(C)C`, the Potency in test [1] is 0.209 µM (active); in test [2], 326 nM (active) and 468 nM (active); in test [11] it was 0.0029 µM (active); in test [4], 0.0234 µM (active); in test [5], 0.0186 µM (active); in test [9], 0.562 µM (active).
As to `Nc1nc(Cl)nc2c1ncn2[C@@H]1O[C@H](CO)[C@@H](O)[C@H]1F`, the Potency was 0.082 µM (active) in [1] and 0.164 µM (active) in test [2]. For the same compound, the Potency result in test [11], in [4], in [5], in [6], in [12] and in test [7] was “inactive” throughout.
For the compound `FC(F)c1nc2ccccc2n1-c1nc(N2CCOCC2)nc(N2CCOCC2)n1`, the Potency in test [1] is 0.186 µM (active); in [2] it was 820 nM (active) and 525 nM (active); in test [3], 0.0148 µM (active); in [9], 0.562 µM (active).
Consider `CN1CCN(c2cc(C(=O)Nc3ccc4c(c3)-c3c(c(C(N)=O)nn3-c3ccc(F)cc3)CC4)c(Cl)cn2)CC1`, for which the Potency is 4.11 µM (active) in test [1], 2.59 µM (active) in test [2], 26.4 µM (active) in test [3] and 23.5 µM (active) in test [6]. For the same compound, the activity (max response) in [8] was -15.3% (inactive).
As for `NC1(c2ccc(-c3nc4ccn5c(=O)[nH]nc5c4cc3-c3ccccc3)cc2)CCC1`, the Potency in [1] is 3.72 µM (active); in test [2] it was 11.9 µM (active) and 8.2 µM (active) and 5.9 µM (active); in test [3] it was 20.9 µM (active); in test [6] it was 1.66 µM (active); in [12], 2.09 µM (active); in test [7] it was 1.48 µM (active). In addition, in test [9], the Potency was 10.3 µM (active) and 7.94 µM (active).
Take `OC(c1cc(C(F)(F)F)nc2c(C(F)(F)F)cccc12)C1CCCCN1` (stereo not drawn): the Potency in [1] was 18.6 µM (active); in test [2], 9.34 µM (active); in [3], 23.5 µM (active); in test [8] it was 22.4 µM (active); in test [9] it was 25.1 µM (active).
Turning to `CNCCCC12CCC(c3ccccc31)c1ccccc12`, the Potency is 18.8 µM (active) and 14.6 µM (active) in test [1]; 18.4 µM (active) in test [2]; 18.7 µM (active) in test [3]; 18.7 µM (active) in test [4]; 23.1 µM (active) and 25.1 µM (active) in test [9]. Besides, in [12], the Potency result is “inactive”.
As for `CC1=C(C(=O)Nc2cc3cn[nH]c3cc2F)C(c2ccc(Cl)cc2F)N=C(c2ccnc(Cl)c2)N1` (stereo not drawn), the Potency in test [1] is 4.61 µM (active); in test [2], 4.61 µM (active) and 5.9 µM (active); in test [11], 20.9 µM (active); in test [4] it was 20.9 µM (active); in [5], 18.7 µM (active); in test [6], 16.6 µM (active). For the same compound, the Potency is 18.7 µM (active) in test [12], 16.6 µM (active) in test [7] and 25.1 µM (active) in test [9].
For the compound `CN[C@@H]1CN(c2ccc3c(=O)c(C(=O)O)cn(-c4nccs4)c3n2)C[C@@H]1OC`, the Potency was 0.407 µM (active) in [1]; 0.512 µM (active) in test [2]; 14.4 µM (active) in [11]; 6.45 µM (active) in test [5]; 6.45 µM (active) in test [6]; 1.44 µM (active) in test [12]. In addition, in test [7], the Potency was 2.04 µM (active). For the same compound, the activity (max response) in test [8] is -14.5% (inactive).
With `COc1cc(-c2nn(C3CCC(N4CCN(C(C)=O)CC4)CC3)c3ncnc(N)c23)ccc1NC(=O)c1cc2ccccc2n1C` (stereo not drawn), the Potency result in [1] was “inactive and 2.63 µM (active)”; in test [2] it was 2.95 µM (active). In addition, the Potency entry in test [11], in [4], in test [5], in [6], in test [12] and in test [7] was “inactive” throughout. In addition, in test [9], the Potency entry was “inactive”. Further, the activity (max response) in test [8] is -14.1% (inactive).
As for `COc1ccc(C=Cc2cc(OC)c(OC)c(OC)c2)cc1NC(=O)[C@H](N)CO`, the Potency in [1] is 0.0332 µM (active); in [2] it was 0.0417 µM (active); in test [11], 0.0296 µM (active); in test [4], 0.0469 µM (active); in [5] it was 0.0166 µM (active); in [6], 0.0264 µM (active). Besides, the Potency in [12] is 0.0209 µM (active); in [7], 0.0296 µM (active); in test [8], 0.126 µM (active).
In the case of `OCCN1CCN(CCCN2c3ccccc3Sc3ccc(C(F)(F)F)cc32)CC1`, the Potency is 16.8 µM (active) and 5.25 µM (active) in [1]; 26.6 µM (active) and 5.25 µM (active) in test [2]; 7.43 µM (active) in [11]; 14.8 µM (active) in test [4]; 11.8 µM (active) in [5]. The activity (max response) in test [8] is 8.75% (inactive). In test [9], the Potency entry is “inactive”.
